Data: PubChem BioAssay (EPA / NIEHS)
Values joined by “and” are separate entries in the source; they are usually repeats but may differ in a detail not shown here. Equal entries are not always repeated. A structure can be active in one record and inactive in another. Active and inactive are the calls of the source. Rule for the calls: active = hit-call score of the fitted dose curve at least 0.9, where 1 is the maximum; inactive = score below 0.9.

Assays:
[1] = read-out: Interleukin 17F (IL17F), IL17F (gene 112744); assay: BSK_BT_xIL17F: BioMAP Diversity Plus: BT Assay for Interleukin 17F (IL17F) Biomarker Activity (AID 2284243); conditions: primary human B cells with PBMC
How it was run: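 Human B cells co-cultured with PBMC; secreted IL-17F quantified by LumineX xMAP 24 hours after chemical dosing. Activity fitted in the positive direction against DMSO negative control as baseline.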

[2] = read-out: Actin alpha 1 (ACTA1), ACTA1 (gene 58); assay: BSK_MyoF_ACTA1: BioMAP Diversity Plus: MyoF Assay for Actin alpha 1 (ACTA1) Biomarker Activity (AID 2284244); conditions: primary human lung fibroblasts
How it was run: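 Cells were exposed to chemical for 24 h before a-SMA levels were quantified by ELISA in human lung fibroblasts. Increases were fitted against DMSO as negative control; parallel SRB staining (0.1% after 10% TCA fixation, 560 nm) assessed cytotoxicity.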

[3] = read-out: Basic fibroblast growth factor (bFGF), FGF2 (gene 2247); assay: BSK_MyoF_bFGF: BioMAP Diversity Plus: MyoF Assay for Basic fibroblast growth factor (bFGF) Biomarker Activity (AID 2284246); conditions: primary human lung fibroblasts
How it was run: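 Chemicals are added to human lung fibroblast cultures and incubated 24 h. bFGF is then measured by ELISA, while parallel cultures receive SRB staining for total protein as a cytotoxicity check. Data are fitted upward against DMSO.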

[4] = read-out: Collagen IV, COL4A1 (gene 1282); assay: BSK_MyoF_CollagenIV: BioMAP Diversity Plus: MyoF Assay for Collagen IV Biomarker Activity (AID 2284247); conditions: primary human lung fibroblasts
How it was run: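 Human lung fibroblast system, 24 h chemical exposure. Endpoint: Collagen IV by ELISA, upward fit vs DMSO.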

[5] = read-out: Monokine induced gamma interferon (MIG), CXCL9 (gene 4283); assay: BSK_KF3CT_MIG: BioMAP Diversity Plus: KF3CT Assay for Monokine induced gamma interferon (MIG) Biomarker Activity (AID 2284248); conditions: primary human keratinocytes with fibroblasts
How it was run: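 Parallel cultures were stained with SRB (560 nm) to check cytotoxicity. MIG was quantified by ELISA in a primary human skin keratinocyte/fibroblast co-culture 24 h post-dosing, with gain of signal fitted relative to DMSO.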

[6] = read-out: Collagen I, COL1A1 (gene 1277); assay: BSK_hDFCGF_CollagenI: BioMAP Diversity Plus: hDFCGF Assay for Collagen I Biomarker Activity (AID 2284250); conditions: primary human foreskin fibroblasts
How it was run: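 Collagen I ELISA, primary human foreskin fibroblasts, 24 h chemical exposure, DMSO = negative control/baseline, positive fitting direction.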

[7] = read-out: Interferon-inducible T-cell alpha chemoattractant (ITAC), CXCL11 (gene 6373); assay: BSK_hDFCGF_ITAC: BioMAP Diversity Plus: hDFCGF Assay for Interferon-inducible T-cell alpha chemoattractant (ITAC) Biomarker Activity (AID 2284251); conditions: primary human foreskin fibroblasts
How it was run: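 I-TAC levels were read by ELISA on human dermal foreskin fibroblast primary cultures 24 h after dosing, analysed against DMSO in the positive direction. Cytotoxicity was assessed alongside by sulforhodamine B total-protein staining.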

[8] = read-out: Plasminogen activator inhibitor-1 (PAI1), SERPINE1 (gene 5054); assay: BSK_KF3CT_PAI1: BioMAP Diversity Plus: KF3CT Assay for Plasminogen activator inhibitor-1 (PAI1) Biomarker Activity (AID 2284252); conditions: primary human keratinocytes with fibroblasts
How it was run: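 Cells (human keratinocytes co-cultured with foreskin fibroblasts) are exposed to test chemical for 24 h. PAI-1 is then measured by ELISA and analysed for signal gain against DMSO.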

[9] = read-out: Vascular cell adhesion molecule 1 (VCAM1), VCAM1 (gene 7412); assay: BSK_BF4T_VCAM1: BioMAP Diversity Plus: BF4T Assay for Vascular cell adhesion molecule 1 (VCAM1) Biomarker Activity (AID 2284249); conditions: primary human bronchial epithelial cells with fibroblasts
Method: BSK_BF4T is a cell-based, multiplexed-readout assay that uses bronchial epithelial cells and dermal fibroblasts, a human vascular primary cell, with measurements taken at 24 hours after chemical dosing in a microplate: 96-well plate.BSK_BF4T_VCAM1 is an assay component measured in the BSK_BF4T assay. It measures VCAM-1 antibody related to regulation of gene expression using ELISA technology.Data from the assay component BSK_BF4T_VCAM1 was analyzed at the endpoint, BSK_BF4T_VCAM1, in the positive analysis fitting direction relative to DMSO as the negative control and baseline of activity. Using a type of binding reporter, gain or loss-of-signal activity can be used to understand protein changes. […]
The levels of cell surface (or secreted, indicated by the prefix "s") biomarker endpoints were measured by ELISA. Overt cytotoxicity to cells in confluent adherent cultures (all systems other than the BT system) was assessed by measuring total protein levels using sulforhodamine B (SRB) staining in parallel cultures at the time of biomarker measurements, indicated as SRB endpoints. For proliferation assays for adherent cell types, individual cell types are cultured at sub-confluence and relative cell numbers quantified by SRB staining at time points optimized for each system (48 h: 3C and CASM3C systems; 72 h: BT and HDF3CGF systems; 96 h: SAg system). […] Plates were read after 6 h.

Measured: AC50

CC(Cl)COP(=O)(OCC(C)Cl)OCC(C)Cl (stereo unspecified)
inactive: [1] | [2] | [3] | [4]

c1ccc2c(c1)[nH]c1ccccc12
inactive: [1] | [2] | [3] | [4]

c1ccc(Nc2cccc3ccccc23)cc1
active: [5] 38.9 µM and 33.8 µM | [6] 14.3 µM | [7] 30.1 µM and 30.3 µM | [8] 27.4 µM and 26.5 µM
inactive: [6]

CC(C)C(=O)OCCc1ccccc1
inactive: [5] | [6] | [7] | [8]

COc1ccc(C(=O)c2ccccc2)c(O)c1
inactive: [1] | [2] | [3] | [4]

Fc1ccc(Br)cc1
inactive: [1] | [2] | [3] | [4]

C=CC(=O)OCC(C)OCC(C)OCC(C)OC(=O)C=C (stereo unspecified)
active: [1] 7.15 µM | [2] 30.8 µM | [3] 31.1 µM | [4] 23.5 µM

CCCCCCC=O
inactive: [1] | [2] | [3] | [4]

C[N+](C)(C)CCCNS(=O)(=O)C(F)(F)C(F)(F)C(F)(F)C(F)(F)C(F)(F)C(F)(F)C(F)(F)C(F)(F)F
inactive: [4] | [5] | [9] | [6] | [8]
active: [1] 22.5 µM and 21.6 µM | [2] 33.6 µM and 31.3 µM | [3] 46.9 µM and 47.2 µM | [4] 48.9 µM | [7] 47.1 µM and 49.6 µM | [8] 46.1 µM

CC(CCC(=O)O)(c1ccc(O)cc1)c1ccc(O)cc1
inactive: [5] | [6] | [7] | [8]

C=C(C)C(=O)OCCCCCCCCCCCC
inactive: [1] | [2] | [3] | [4]

CCOC(=O)C1=NN(c2ccc(Cl)cc2Cl)C(C)(C(=O)OCC)C1 (stereo unspecified)
inactive: [1] | [2] | [3] | [4]

Cc1c(O)cccc1O
inactive: [1] | [2] | [3] | [4]

CC(C)CCCCCOC(=O)CS
inactive: [1] | [2] | [3] | [4]

CCCCCCCO
inactive: [1] | [2] | [3] | [4]

CC1(C)CC(O)CC(C)(C)N1[O]
inactive: [1] | [2] | [3] | [4]

CC1=CC=C(C(C)C)CC1
inactive: [1] | [2] | [3] | [4]

O=C(O)C(F)(F)C(F)(F)C(F)(F)C(F)(F)C(=O)O
inactive: all assays above

CC(C)[N+](C)(CCOC(=O)C1c2ccccc2Oc2ccccc21)C(C)C
inactive: [1] | [2] | [3] | [4]

CCCCCCCCCCCC(=O)N(C)CC(=O)O
inactive: [5] | [6] | [7] | [8]

C=CC(=O)OCCCCCCCC(C)C
inactive: [1] | [2] | [3] | [4]

CCCC(C)C(=O)OCC (stereo unspecified)
inactive: [5] | [6] | [7] | [8]

Nc1nc(N)nc(-c2ccccc2)n1
inactive: [5] | [6] | [7] | [8]

CCCCC1C(=O)N(c2ccccc2)N(c2ccccc2)C1=O
inactive: [1] | [2] | [3] | [4]

Oc1ccccc1Cc1ccccc1O
inactive: [5] | [6] | [7] | [8]

CCCCCCCCC(CO)CCCCCC (stereo unspecified)
inactive: [1] | [2] | [3] | [4]

CCCCCC1=CCCC1=O
inactive: [1] | [2] | [3] | [4]
